Laboratory results taken from PubChem BioAssay (NCI).
Compounds without any hit were thinned out: in the full panel of roughly 83,000, 20% have a hit.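 The endpoint reported here, percent growth, reads 100 for growth as untreated, 0 for no net growth and -100 for all cells dead.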 Active and inactive are the calls of the source.

test system: IGROV1 ovarian; assay: NCI-60 one-dose screen, 48 h (100 = growth as untreated, 0 = no growth, -100 = all killed); conditions: 10 µM unless noted
Experimental: Growth inhibition of the IGROV1 human tumor cell line is measured as a screen for anti-cancer activity. Cells are grown in 96 well plates and exposed to the test compound for 48 hours. Compounds are tested at a single concentration, which is 10^-5 M for most compounds. The reported endpoint is percent growth (GI% or GIPRCNT), where numbers from 0 - 100% represent growth inhibition, and numbers from -100% - 0 represent cell death. For example, a value of 40 represents 60% growth inhibition. A value of 0 means no net growth occurred over the course of the experiment. A value of -40 indicates 40% of cells at the beginning of the experiment died by the end of the experiment. A value of -100 means all cells are dead at the end of the experiment.
NCI-60 Human Tumor Cell Lines Screen was performed using the standard one-dose NCI protocol, which is described in more detail at https://dtp.cancer.gov/discovery_development/nci-60/default.htm.
Compounds with GIPRCNT values below 10 were considered active. Activity score was based on GIPRCNT using the following formula: […]
Score is 0 for GIPRCNT values of 100 or above, 50 for GIPRCNT values of 0, and 100 for GIPRCNT values of -100.

Row | Structure (SMILES) | growth
1 | COc1ccc2c(c1)c(-c1nc(-c3ccc4ccccc4c3)cs1)cn2C | 85.9% (inactive)
2 | COc1cc(/C=N/NC(=O)c2ccc(-n3cc(-c4ccccc4)nn3)cc2)cc(OC)c1OC | 57% (inactive)
3 | CCOC(=O)c1nnn(Cc2cc(=O)oc3ccc(O)cc23)c1C | 106% (inactive)
4 | CCNC(=O)N1CCc2c(Br)c3c(c(OC)c2C1Cc1ccc(OC)cc1)OCO3 (stereo not given) | 35.7% (inactive)
5 | CCOc1ccc(/C=C/C(=O)c2cccc(OCCCOc3cccc(C(=O)/C=C/c4ccc(OCC)cc4)c3)c2)cc1 | 78.7% (inactive)
6 | S=c1ccnc[nH]1 | 110% (inactive)
7 | C(=C(\C1=NCCN1)n1ccc2ccccc21)/c1ccccc1 | 93.4% (inactive)
8 | Cn1cc(-c2nonc2-c2c[nH]c3ccccc23)c2cc(Br)ccc21 | 43% (inactive)
9 | Cc1c2ncccc2nc2[nH]c3ccc(OCCN(C)C)cc3c12 | 9.29% (active)
10 | CSc1nc(-c2ccco2)c(C#N)c(=O)n1C | 105% (inactive)
11 | Cc1[nH]n(-c2cccc(Cl)c2)c(=O)c1/C=C1\C=c2ccccc2=CC1=O | 33.9% (inactive)
12 | C#Cc1cccc(Nc2ncnc3cc(NC(=O)CCl)ccc23)c1 | -56.6% (active)
13 | Cc1ccc(-c2nc(SCC(=O)N3CCN(c4cc5c(cc4F)c(=O)c(C(=O)O)cn5C4CC4)CC3)nc(Cl)c2C#N)cc1 | 97.4% (inactive)
14 | C#CCOc1ccc2nc(CCl)c(Cl)c(Nc3cccc(C(F)(F)F)c3)c2c1 | 85.1% (inactive)
15 | COc1ccccc1S(=O)(=O)Nc1ccc2c3c(cc(CCC(=O)NCCCCNc4cccc5c4C(=O)N(C4CCC(=O)NC4=O)C5=O)cc13)C(=O)N2C (stereo not given) | -9.53% (active)
16 | CC1=C2CC/C(C)=C/CC[C@]3(C)O[C@H]3CC/C(C)=C/[C@H]2OC1 | 103% (inactive)
17 | O=C(Nc1ccc(Oc2cccc(Cl)c2)c(Cl)c1)c1cccnn1 | 91.4% (inactive)
18 | O=C1Nc2ccc(Cl)cc2/C1=C/c1ccc[nH]1 | 58.2% (inactive)
19 | N#Cc1c(-c2cccc(Cl)c2)cc(-c2cccnc2)[nH]c1=O | 72.4% (inactive)
20 | O=[N+]([O-])c1ccccc1Nc1ccc2ccccc2c1 | 87% (inactive)

Row | Structure (SMILES) | growth
21 | Nc1cc(C(=O)O)cc(-n2c(O)c(C=C3N=c4ccccc4=N3)sc2=S)c1 | 86.8% (inactive)
22 | CCN(CC)CCOc1ccc(/C(=C(\C)Cc2ccc(OC)cc2)c2ccc(OC(=O)NCc3ccccc3)cc2)cc1 | 77.5% (inactive)
23 | Oc1ccc(-c2nc3ccc4[nH]ncc4c3c3c2CCCC3)c(F)c1 | 22.9% (inactive)
24 | O=C(Nc1ccc(Nc2ccncc2)cc1)c1ccc(Nc2ccnc3ccc([N+](=O)[O-])cc23)cc1 | 97% (inactive)
25 | CC(C)(C)OC(=O)CN1CCc2c(sc3ncnc(N4CCN(c5ccc(F)cc5)CC4)c23)C1 | 89.8% (inactive)
26 | Cc1ccc(NC(=O)c2cc3ccccc3cc2O)c(C)c1 | 80.4% (inactive)
27 | C[C@H](c1nc2ccc(C#N)cc2[nH]1)[C@H]1CC[C@H]2[C@@H]3CCC4=CC(=O)CC[C@]4(C)[C@H]3CC[C@]12C | 66.9% (inactive)
28 | CC1=C(Cl)C(=O)c2cc(C)ccc2C1=O | 103% (inactive)
29 | COc1cc(C[C@H]2COc3cc(O)cc(O)c3C2=O)ccc1O | 41.3% (inactive)
30 | CCOC(=O)c1nnn(-c2no[n+]([O-])c2-c2ccc(OC)cc2)c1COc1cccc2cccnc12 | 23.5% (inactive)
31 | Cc1ccc(C2CC(c3cccc(Nc4ccncc4)c3)=Nc3c(N)nc(N)nc3N2)cc1 (stereo not given) | 42.4% (inactive)
32 | C=CN(C(=O)N1CCN(c2cc3c(cc2F)c(=O)c(C(=O)O)cn3C2CC2)CC1)c1nc(-c2ccc(Cl)cc2)cs1 | 21.4% (inactive)
33 | O=C(/C=C/C12c3ccccc3C(c3ccccc31)C1C(=O)NC(=O)C12)c1ccco1 (stereo not given) | 26.5% (inactive)
34 | C1CCC(N2CN3c4nonc4N4CN(C5CCCCC5)CN5c6nonc6N(C2)C3C45)CC1 (stereo not given) | 104% (inactive)
35 | CC1(C)CC[C@]23CC[C@]4(C)[C@H](CC[C@@H]5[C@@]6(C)CCNCC(C)(C)[C@@H]6CC[C@]54C)[C@H]2[C@H]1OC3 | 107% (inactive)
36 | O=C(Cn1nc(-c2cccc3ccccc23)ccc1=O)NCc1cccc(Cl)c1 | 47.2% [50 µM] (inactive)
37 | CN1C(=O)N2CN3CCCN(C3)CN3C(=S)NC1C23 (stereo not given) | 104% (inactive)
38 | COc1ccc(C(=O)/C=C/c2ccccc2)cc1S(N)(=O)=O | 54.3% (inactive)
39 | Cc1ccc2c(c1)=C/C(=C\c1cc(-c3ccccc3)[nH]c1O)C(=O)N=2 | 40.7% (inactive)
40 | CN(C)c1ccc(/C=N\NC(=O)c2ccc3nc(-c4ccc(Cl)cc4)[nH]c3c2)cc1 | 40.2% (inactive)
